Results taken from PubChem BioAssay AID1159580 (chemical genetic matrix, 2015).
Hit rate of the full screen: of about 5,500 compounds, about 2,000 (36%) were called active. About 18% were inconclusive and are not listed. No stated cut-off is given here; in the data, active means normalized growth mostly below about 0.91 (no sharp cut-off); inconclusive means no clear call, values can overlap the other calls; inactive means mostly above about 0.92. The list shows a part of the results.

Assay: chemical genetic growth profiling, strain panel (AID 1159580);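 further: tested at 20 µM; growth read once vehicle control cultures reached saturation at 30 °C; 1 = growth at the plate median or of vehicle wells; lower values mean less growth of the strain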
Conditions: S. cerevisiae deletion strains, growth OD

Measured: normalized growth

COc1ccc2c(c1)OCC(Cc1ccc(O)c(OC)c1)C2=O (stereo not given)
inactive: locus YAL021C, strain ccr4, hits give low values 0.982 | locus YAL026C, strain drs2, hits give low values 0.982 | locus YAL030W, strain snc1, hits give low values 0.968 | locus YBL061C, strain skt5, hits give low values 0.978 | locus YBR009C, strain hhf1, hits give low values 0.972 | locus YBR023C, strain chs3, hits give low values 0.97 | locus YBR171W, strain sec66, hits give low values 0.969 | locus YBR231C, strain swc5, hits give low values 0.971 | locus YBR279W, strain paf1, hits give low values 0.982 | locus YCL011C, strain gbp2, hits give low values 0.953 | locus YCL016C, strain dcc1, hits give low values 0.97 | locus YCL061C, strain MRC1, hits give low values 0.971 | locus YCL069W, strain vba3, hits give low values 0.979 | locus YCR088W, strain abp1, hits give low values 0.965 | locus YDL005C, strain med2, hits give low values 0.965 | locus YDL040C, strain nat1, hits give low values 0.972 | locus YDR001C, strain nth1, hits give low values 0.967 | locus YDR069C, strain doa4, hits give low values 0.963 | locus YDR137W, strain rgp1, hits give low values 0.922 | locus YDR159W, strain sac3, hits give low values 0.957 | locus YDR195W, strain ref2 0.958 | locus YDR297W, strain sur2, hits give low values 0.98 | locus YDR334W, strain swr1, hits give low values 0.949 | locus YDR335W, strain msn5, hits give low values 0.985 | locus YDR392W, strain spt3, hits give low values 0.882 | locus YEL003W, strain gim4, hits give low values 0.98 | locus YEL037C, strain rad23, hits give low values 0.97 | locus YEL061C, strain CIN8 (second series), hits give low values 0.977 | locus YER015W, strain faa2, hits give low values 0.974 | locus YER016W, strain bim1, hits give low values 0.969 | locus YER111C, strain swi4, hits give low values 0.999 | locus YER155C, strain BEM2 (second series), hits give low values 0.974 | locus YFR010W, strain ubp6, hits give low values 0.949 | locus YGL167C, strain pmr1, hits give low values 0.974 | locus YGL173C, strain kem1, hits give low values 0.973 | locus YGL227W, strain vid30, hits give low values 0.979 | locus YGL240W, strain doc1, hits give low values 0.96 | locus YGL253W, strain hxk2, hits give low values 0.974 | locus YHR013C, strain ard1, hits give low values 1 | locus YHR027C, strain rpn1, hits give low values 0.963 | locus YHR030C, strain SLT2, hits give low values 1.03 | locus YHR079C, strain IRE1, hits give low values 1.03 | locus YHR142W, strain chs7, hits give low values 0.943 | locus YJL092W, strain hpr5, hits give low values 0.932 | locus YJL095W, strain BCK1 (second series), hits give low values 0.98 | locus YJL095W, strain BCK1, hits give low values 1.05 | locus YJL115W, strain asf1, hits give low values 0.951 | locus YJL129C, strain trk1, hits give low values 0.943 | locus YJL154C, strain vps35, hits give low values 0.973 | locus YJL164C, strain tpk1, hits give low values 0.968 | locus YJL166W, strain qcr8, hits give low values 0.991 | locus YJL187C, strain SWE1, hits give low values 0.998 | locus YJR066W, strain TOR1, hits give low values 0.966 | locus YKL160W, strain elf1, hits give low values 0.985 | locus YKR026C, strain gcn3, hits give low values 0.967 | locus YKR091W, strain srl3, hits give low values 0.965 | locus YLL001W, strain dnm1, hits give low values 0.954 | locus YLL026W, hits give low values 0.975 | locus YLL041C, strain sdh2, hits give low values 0.966 | locus YLR027C, strain aat2, hits give low values 0.964 | locus YLR113W, strain HOG1, hits give low values 0.979 | locus YLR221C, strain rsa3, hits give low values 0.982 | locus YLR258W, strain gsy2, hits give low values 0.961 | locus YLR262C, strain YPT6 (second series), hits give low values 0.949 | locus YLR320W, strain mms22, hits give low values 0.983 | locus YLR342W, strain FKS1, hits give low values 0.979 | locus YLR357W, strain rsc2, hits give low values 0.965 | locus YLR370C, strain arc18, hits give low values 0.948 | locus YLR384C, strain iki3, hits give low values 0.981 | locus YML120C, strain ndi1, hits give low values 0.971 | locus YMR058W, strain fet3, hits give low values 0.964 | locus YMR125W, strain sto1, hits give low values 0.948 | locus YMR129W, hits give low values 0.974 | locus YMR205C, strain PFK2, hits give low values 0.974 | locus YMR231W, strain pep5, hits give low values 0.99 | locus YNL071W, strain lat1, hits give low values 0.986 | locus YNL183C, strain NPR1, hits give low values 0.964 | locus YNL209W, strain ssb2, hits give low values 0.988 | locus YNL248C, strain rpa49, hits give low values 0.971 | locus YNL322C, strain KRE1 (second series), hits give low values 0.977 | locus YNR049C, strain mso1, hits give low values 0.965 | locus YOR001W, strain rrp6, hits give low values 0.982 | locus YOR070C, strain gyp1, hits give low values 0.993 | locus YOR080W, strain dia2, hits give low values 0.97 | locus YOR083W, strain WHI5, hits give low values 0.971 | locus YOR106W, strain vam3, hits give low values 0.952 | locus YOR231W, strain MKK1, hits give low values 1.06 | locus YOR265W, strain rbl2, hits give low values 0.975 | locus YOR270C, strain vph1, hits give low values 0.951 | locus YOR290C, strain snf2, hits give low values 0.965 | locus YPL051W, strain arl3, hits give low values 0.983 | locus YPL078C, strain atp4, hits give low values 0.978 | locus YPL106C, strain sse1, hits give low values 0.914 | locus YPL240C, strain hsp82, hits give low values 0.957 | locus YPL256C, strain CLN2, hits give low values 1.03
